In the library only some 2% were active in any assay of this set; here they are far more common.
TDP43 rescue = qHTS of TDP-43 Inhibitors | TDP-43 expressing yeast growth rescue, BacTiter-Glo, 24 h | Potency, µM (titrated, usually from 46.1 µM), usual class: activators | actives 1.8% (n = 410,000) | AID 652104, 2013; note: nearly all actives have a fitted effect of over 50% in size
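Cell-based yeast growth screen: TDP-43 expression induced in galactose, inoculum OD600=0.02 after raffinose pregrowth to mid-log. Read-out BacTiter-Glo luminescence at 24 hr, 30 deg C; inhibition of toxicity seen as signal increase.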
aSyn rescue = qHTS of alpha-syn Inhibitors; Yeast expressing alpha-synuclein, growth rescue, BacTiter-Glo, 24 h; Potency, µM (doses to about 46.1 µM), usual class: activators; actives 0.14% (n = 370,000); note: nearly all actives have a fitted effect of over 65% in size
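Galactose-induced alpha-syn yeast (OD600=0.02, raffinose-pregrown) + pinned cpd, 24 hr, 30 deg C; growth by BacTiter-Glo luminescence. Growth restoration scores as activation.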
Abeta rescue = qHTS for compounds that reverse cellular toxicity of Amyloid beta (A-beta) peptide in yeast: Primary Screen. yeast expressing A-beta42, growth rescue, OD600, 48 h; response scale: 0% DMSO, 100% iron-clioquinol control. Potency, µM (top dose mostly 46.1 µM), most hits filed as activators. actives 0.063% (n = 410,000); note: nearly all actives have a fitted effect of over 55% in size
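Growth rescue measured by 600 nm absorbance after 48 h yeast culture at 30 C with compound. Values normalized between DMSO and an equimolar ferric chloride plus clioquinol control.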
GRP78 ERSR act = qHTS for Inducers of the Endoplasmic Reticulum Stress Response (ERSR) in Human Glioma: qHTS; U87-MG GRP78 promoter luciferase reporter, 16 h; Potency, µM, most hits filed as activators; actives 0.02% (n = 420,000); AID 602332, 2012; note: series mostly up to about 76 µM; nearly all actives have a fitted effect of over 35% in size
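Stably transfected U87-MG human glioma cells carrying a GRP78-based luminescent sensor were seeded at 1000 cells/well, pin-dosed with compounds and incubated 16 h. Luciferase reagent was then added, and end-point luminescence was read after 10 min at room temperature.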
MBNL1 CUG block = qHTS Assay for Inhibitors of MBNL1-poly(CUG) RNA binding. TR-FRET MBNL1-His/biotin-(CUG)12 binding, 665/545 ratio. Potency, µM (top dose mostly 57.5 µM), most hits filed as inhibitors. AID 2675, 2010. actives 0.036% (n = 280,000); active = well fitted inhibition curve with a large enough effect in the signal ratio, with a control signal flat, not every such curve was filed as active; inconclusive = small, poorly fitted or top-dose-only effect, or effect the other way, or a change in a side signal; inactive = no such curve, though single readings can be large or run the other way; the % refers to the signal ratio
Target sequence (Q9NR56 whole entry, looked up): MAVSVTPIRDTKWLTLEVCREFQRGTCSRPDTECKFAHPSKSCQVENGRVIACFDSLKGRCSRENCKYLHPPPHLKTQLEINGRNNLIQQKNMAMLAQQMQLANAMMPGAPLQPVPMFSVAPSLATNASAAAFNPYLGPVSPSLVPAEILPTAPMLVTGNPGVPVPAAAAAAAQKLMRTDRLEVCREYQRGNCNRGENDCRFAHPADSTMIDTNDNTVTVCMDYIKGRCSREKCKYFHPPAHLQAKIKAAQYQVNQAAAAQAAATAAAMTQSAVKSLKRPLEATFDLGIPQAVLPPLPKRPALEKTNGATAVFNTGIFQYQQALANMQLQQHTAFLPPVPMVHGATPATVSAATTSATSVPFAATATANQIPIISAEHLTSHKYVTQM
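TR-FRET readout: Ex 340 nm, 665/545 nm emission ratio, normalized to buffer-only (basal) and MBNL1-(CUG)12 controls. Complex of MBNL1-His with Biotin-(CUG)12, compounds 92 nM–58 uM, incubated 60 min at room temperature.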
FUS suppressor = qHTS for Suppressors of FUS Proteinopathy: Primary screen using FUS-linked yeast assay. S. cerevisiae FUS-expressing, growth rescue, OD600, 24 h. Potency, µM (series often up to 76.6 µM), actives largely listed as activators. actives 0.24% (n = 390,000). AID 1347120, 2019; note: nearly all actives have a fitted effect of over 55% in size
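Cultures pregrown in 2.5% raffinose medium are shifted to minimal medium containing 2% galactose to express toxic FUS. Compounds are tested at several concentrations. After 24hr at 30C, growth is quantified at 600 nm absorbance.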
Numbers stand for hits; i = inactive; ? = inconclusive; nt = no result given; ! = not confirmed by another sample. Unless noted, calls come from the whole dose curve; as a rule, active = well fitted curve in the direction sought with a large enough effect; inconclusive = small, poorly fitted or top-dose-only effect, or another doubt; inactive = no such curve, though single readings can be large; an effect the other way counts as inactive or inconclusive.

SMILES	TDP43 rescue	aSyn rescue	Abeta rescue	GRP78 ERSR act	MBNL1 CUG block	FUS suppressor
CC(=O)c1ccc2c(c1)C1C(Cl)C(Sc3ccccc3[N+](=O)[O-])CC1C(c1ccccc1[N+](=O)[O-])N2 (centres undefined)	i	i	i	i	?	i
N#C/C(=C\c1ccc(O)c(O)c1)C(=O)NCCCNC(=O)/C(C#N)=C/c1ccc(O)c(O)c1	nt	i	nt	36.9µM	nt	nt
CC(=O)N1CCN(c2ccc(OC[C@@H]3CO[C@@](Cn4ccnc4)(c4ccc(Cl)cc4Cl)O3)cc2)CC1	nt	3.16µM	nt	i	nt	nt
COc1cc([C@@H]2c3cc4c(cc3[C@@H](O)[C@H]3COC(=O)[C@H]23)OCO4)cc(OC)c1O	nt	i	nt	nt	nt	nt
CC(=O)OC1CC(OC2C(O)CC(OC3C(O)CC(O[C@H]4CC[C@]5(C)C6CC[C@]7(C)[C@@H](C8=CC(=O)OC8)[C@@H](O)C[C@]7(O)[C@@H]6CC[C@@H]5C4)OC3C)OC2C)OC(C)C1OC1OC(CO)C(O)C(O)C1O (some centres undefined)	nt	nt	nt	i	nt	nt
CC(=O)N1CCN(c2ccc(OC[C@H]3CO[C@](Cn4ccnc4)(c4ccc(Cl)cc4Cl)O3)cc2)CC1	?	5.17µM!	i	i	i	i
O=C(Oc1ccc2ccccc2c1)c1ccco1	11.2µM	i	i	i	i	i
Cc1ccc(CN2C(=O)c3ccccc3Sc3ccc(C(=O)N4CCC5(CC4)OCCO5)cc32)cc1	i	nt	i	i	nt	?
COC(=O)C1=C(c2ccc(-c3ccccc3)c(F)c2)C[C@@H]2CC[C@H]1N2C(=O)N1CCOCC1	20µM	i	i	i	nt	?
COc1cc(CC(C)N)cc2c1OCO2 (centres undefined)	nt	nt	nt	i	nt	nt
Oc1c(C(Nc2cccnc2)c2ccccc2F)ccc2cccnc12 (centres undefined)	nt	?	nt	i	nt	nt
CCOC(=O)[C@]12Cc3cc(OC)ccc3[C@H]1N(C)C(=O)c1cc(OC)ccc12	?	i	i	nt	nt	i
CN(C)C(=O)Oc1c(Cl)cc(Cl)c2cccnc12	i	i	i	i	i	i
O=C(c1ccc2c(c1)N(Cc1ccc(F)cc1Cl)C(=O)c1ccccc1S2)N1CCC2(CC1)OCCO2	17.8µM	nt	i	i	nt	i
C[C@@H]1CN([C@H](C)CO)C(=O)CCCn2nncc2CO[C@@H]1CN(C)C(=O)Nc1ccc(N2CCCCC2)cc1	i	i	i	i	nt	i
Cc1ccc2c(Cl)cc(Cl)c(O)c2n1	i	?	i	28.2µM!	nt	i
O=S(=O)(Nc1ccc(-c2nc3ccccc3o2)cc1)c1ccccc1	14.1µM	i	i	?	i	i
Cc1cc2oc(=O)cc(-c3ccccc3)c2c(C)c1-c1ccc(CO)cc1	35.5µM	i	i	i	nt	i
COC(=O)C1=C(c2ccc(-c3ccccc3)c(F)c2)C[C@@H]2CC[C@H]1N2C(=O)N1CCCC1	25.1µM	i	i	i	nt	?
COc1cc2c(ccc3c4cc(OC)c(OC)cc4c[n+](C)c23)cc1O	11.2µM	i	i	i	nt	nt
CNc1ccc2oc(C[C@@H]3OC4(CC[C@@H]3C)O[C@H]([C@@H](C)C(=O)c3ccc[nH]3)[C@H](C)C[C@H]4C)nc2c1C(=O)O (some centres undefined)	nt	nt	nt	i	nt	nt
C/C=C(/C)C(=O)O[C@H]1C(C)=C2[C@H]([C@@H]1OC(=O)CCCCCCC)[C@@](C)(OC(C)=O)C[C@H](OC(=O)CCC)[C@@]1(O)[C@H]2OC(=O)[C@@]1(C)O	nt	i	nt	0.0165µM!	nt	nt
COC(=O)C1=C(c2ccc3ccccc3c2)C[C@@H]2CC[C@H]1N2C(=O)N1CCCCC1	20µM	i	i	i	nt	?
COc1cccc(NC(=O)N2CCc3nc(Nc4ccc(C(C)C)cc4)ncc3C2)c1	12.6µM	i	?	i	nt	i
COC(=O)C1=C(c2ccc(OC(F)(F)F)cc2)C[C@@H]2CC[C@H]1N2C(=O)N1CCCCC1	35.5µM	i	i	i	nt	?
SMILES	TDP43 rescue	aSyn rescue	Abeta rescue	GRP78 ERSR act	MBNL1 CUG block	FUS suppressor
S=C(SSC(=S)N1CCCCC1)N1CCCCC1	nt	nt	nt	i	nt	nt
O=[N+]([O-])c1ccc(Cl)c([N+](=O)[O-])c1	11.2µM	i	i	i	nt	i
CCNC(C)Cc1ccc2c(c1)OCO2 (centres undefined)	nt	nt	nt	i	nt	nt
c1ccc2c(c1)CSc1ccccc1N2	20µM	i	i	i	nt	i
CCc1cc(=O)oc2cc(C)cc(OCC(=O)N3CCC(C(=O)O)(c4ccccc4)CC3)c12	i	i	i	i	i	i
O=[N+]([O-])c1ccc(O)c([N+](=O)[O-])c1	i	i	i	i	nt	i
CCOC(=O)[C@]12Cc3cc(Cl)ccc3[C@H]1N(C)C(=O)c1cc(OC)ccc12	22.4µM	i	i	nt	nt	i
CCCCC/C=C\C/C=C\C/C=C\C/C=C\CCCC(=O)N(Cc1ccc(O)c(Cl)c1)Cc1ccc(O)c(Cl)c1	nt	nt	nt	i	nt	nt
CC(C)CN(CC(C)C)C(=O)C1C2c3ccccc3C(c3ccccc32)C1C(=O)O (centres undefined)	11.2µM	i	i	i	i	i
CC1(C)C(C(=O)N2CCN(c3ccc(Cl)cc3)CC2)C1(C)C	?	i	i	i	i	i
CC(=O)c1ccc2c(c1)C1C(Cl)C(Sc3ccccc3[N+](=O)[O-])CC1C(c1ccccc1)N2 (centres undefined)	i	i	i	i	i	39.8µM
COc1ccc(-c2ccc3c(c2)CN(C(=O)C(C)(C)C)Cc2cnnn2-3)cc1	17.8µM	i	i	i	nt	i
Cc1c(C(c2ccccc2Cl)c2c(O)c3ccccc3oc2=O)c(=O)n(-c2ccccc2)n1C (centres undefined)	7.94µM	i	i	i	i	i
COc1ccc(C(c2c(O)c3ccccc3oc2=O)c2c(C)n(C)n(-c3ccccc3)c2=O)cc1 (centres undefined)	22.4µM!	i	i	i	i	i
S=C1Nc2ccccc2Sc2ccccc21	?	i	i	i	i	i
CN1CC[C@]23c4c5ccc(O)c4OC2C(O)CCC3[C@H]1C5 (some centres undefined)	nt	nt	nt	i	nt	nt
N#CC1c2ccccc2C=CN1C(=O)c1ccc(N(CCCl)CCCl)cc1 (centres undefined)	i	7.94µM	i	i	nt	i
COC(=O)C1CN(C#N)N(c2ccc(Cl)cc2)C12c1ccccc1-c1ccccc12 (centres undefined)	15.8µM	i	i	i	?	i

Assay outcomes from PubChem.
